We go through 40 sequences from the supplement of paper PMC6555819.

For one test, the system named is PXR homodimer (NR concentration 270 nM). As to the kind of experiment: PBM binding z-score (relative to random genomic background probes); higher = stronger binding; sequences stand for … in GC…GCGATTGACAGCGTAGAATGAAGG
Put shortly: (§1)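 Each nuclear receptor dimer, without ligand, was incubated for 1 h on custom Agilent 4×180K protein-binding microarrays. Binding was detected with antibodies against each partner (one per run), and scanned fluorescence was regression-normalized. The binding z-scores are referenced to random human genomic background probes.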
Consider TCATATAGGTAACAGGTGAAAGTCGGTGTGGTAA, for which the PBM binding z-score is 0.535.
Same read-out and setting: as for AGAATGAGGTTACCAAAGATCAGGGACACGCTTG, the figure is 0.182; as for CGAACTAGGTCAAGGACAGTGCATCTCCGCACGC, 0.348.
Consider CCTACTGGGCCATCTGGTCATTGATATCAACGTT, for which the PBM binding z-score is -0.43.
As for CGTCCAAGGTCAAAGGAGGTCAGTGAAGACAGAT, the PBM binding z-score is 3.62.
Still for that read-out and setting: the result for ACTAGCAGGCCAAGTTTGGGTGACTCAAACAAAG reads -0.715; that for CAAACTAGGTCACCGGAAGGTCAAAATCCGCATG, 1.73; that for CCTGCTAGGTCAATGGTCAACTAAAGCAGCTCGC, -0.291.
On the same count and under the same terms, the result for CCAGACAGGTGAGAAGGTATCTCAGCCTCGATTA reads 0.0596; that for TCTAGCAAGCCAGAGGGTCACTCAAGAGGTACGG, -0.204.
On the same count and under the same terms, the result for CGTCCAAGGTCAGAGAGCTCAGTGAATGCCGAGT reads 0.855.
CGTCCAAGGTCAAGGTCAGCGAAAGAGACTCGAA came in with a PBM binding z-score of 0.58.
The same measure, in the same setting: as for CCTACTCGGCCATTCAGAGGTCATTGATCATATG, the figure is 3.38.
Consider TCGAATAGGTTACCAATGGGGCATTCAGCTTTCT, for which the PBM binding z-score came out at 0.0437.
On the same count and under the same terms, the result for ATCGAGAGGTCGAAGGTGAGTATACCCACCCGAA reads -0.494; that for CCTTGCAGGCCAGGGTCACTCAAGCATTTCGCTT, -0.433.
Same read-out and setting: the result for TCGCGTAGGTTAGTCGGGGCATTCAGCCAACATA reads -0.158; that for AGGATGAGGTTACCAAAGATCAGGGAAACGCTTG, 0.27.

The next test deals with RARa:RXR (NR concentration 270 nM, RXRa partner concentration 90 nM). Described as above. Put shortly: as §1
The sequence AATACAGGGTCATCGTAGGCCAGAGAACGCACAG had a PBM binding z-score of 5.41.
The sequence CCGACTGGGGCATAAGGTTACGATAAGCCAGCCC returned a PBM binding z-score of 1.66.
Sequence CGTCCAAGGTCAGAGAGGTAAGTGAATGCCGAGT displayed a PBM binding z-score of 3.24.
Sequence TCGAGTAGGTTACCAATGGGGCGTTCAGCTTTCT returned a PBM binding z-score of 0.167.
The same measure, in the same setting: as for CCTCCTGGGCCAAAGGTCATTGATTCCAATGCTC, the figure is 5.99; as for GCGACTGGGGCATCAGGAGGTTACCATAACTTAA, 1.16.
The same measure, in the same setting: the result for CCTATTAGTTGACCATAAGGGCAACGGAAGCTCG reads 0.736; that for CAAACTAGGTCAACGGAAGGTCAAAGTCCGCATG, 7.48; that for ACTATTAGTTGAGACGCGGGCAACCGATAGGTTG, -0.588.
On to ACTAGTTAGTCAGCTGAGGTCACACACAATTCGG, for which the PBM binding z-score came to 5.01.
Turning to ATCGAAAGGTCGAAGGTGAATATACCCACCCGAA, the PBM binding z-score worked out at 5.15.
Still for that read-out and setting: the result for ATATCTAGGTTAGCTGGGGTCATTCAGACTAGGC reads 5.11; that for TCTTGTAGATCAAGCAGGTTAAGAAGGCCTGAGT, 0.642; that for CCAGACAGGTTAAAGGTAACTCAGTCTGGTACGC, 3.52.
On the same count and under the same terms, as for TCTTGTAGATCAAAGGTTAAGTAAGCCGAAGCCT, the figure is 3.2.
Same read-out and setting: the result for TCTGCAAGGTCAGTTGGTCAGCTAACGAGCTGCC reads 2.67; that for TTACCAAGGTGAAGGTCGCTGATCCCTCTGTAGA, 1.56.
Sequence ACTTACGGGGCAACGAGGTTATAGCACGCGTATA registered a PBM binding z-score of 1.73.
Still for that read-out and setting: the result for TCTGCTAGGTCAACGATGGTCAGCCAATCTGCTA reads 2.02; that for ATCTCTACGTAACCAAGTTCAGTGAATGCCGAAC, 0.427.
On the same count and under the same terms, the result for GCTATTAGTTGAAAGGGCATCCGAATGATTCTCG reads 1.21.
On the same count and under the same terms, the result for CGAACTAGGTCGTTGACAGGACAGTGAATAGTAA reads 0.276.
Sequence TCATATAGGTAACAGGTGAAAGTCGGTGTGGTAA had a PBM binding z-score of 0.876.
Still for that read-out and setting: the result for AGAATGAGGTTACCAAAGATCAGGGACACGCTTG reads 2.1.
Still for that read-out and setting: as for CGAACTAGGTCAAGGACAGTGCATCTCCGCACGC, the figure is 1.94; as for CCTACTGGGCCATCTGGTCATTGATATCAACGTT, -0.692; as for CGTCCAAGGTCAAAGGAGGTCAGTGAAGACAGAT, 5.79.
Sequence ACTAGCAGGCCAAGTTTGGGTGACTCAAACAAAG displayed a PBM binding z-score of -0.198.
The same measure, in the same setting: the result for CAAACTAGGTCACCGGAAGGTCAAAATCCGCATG reads 7.2; that for CCTGCTAGGTCAATGGTCAACTAAAGCAGCTCGC, 2.27; that for CCAGACAGGTGAGAAGGTATCTCAGCCTCGATTA, 0.185.
Still for that read-out and setting: the result for TCTAGCAAGCCAGAGGGTCACTCAAGAGGTACGG reads 1.96; that for CGTCCAAGGTCAGAGAGCTCAGTGAATGCCGAGT, 2.37.
Same read-out and setting: as for CGTCCAAGGTCAAGGTCAGCGAAAGAGACTCGAA, the figure is 4.95; as for CCTACTCGGCCATTCAGAGGTCATTGATCATATG, 4.55.
Take TCGAATAGGTTACCAATGGGGCATTCAGCTTTCT: the PBM binding z-score stood at 0.908.
Regarding ATCGAGAGGTCGAAGGTGAGTATACCCACCCGAA, the PBM binding z-score is 3.29.
For the sequence CCTTGCAGGCCAGGGTCACTCAAGCATTTCGCTT, the PBM binding z-score came to 3.33.
Still for that read-out and setting: as for TCGCGTAGGTTAGTCGGGGCATTCAGCCAACATA, the figure is 0.335.
The same measure, in the same setting: the result for AGGATGAGGTTACCAAAGATCAGGGAAACGCTTG reads 2.02.
